Only some compounds are listed: those with a hit (about 1.6% of all), similar ones and a draw of the others.
BJeLR viability: BJeLR cell viability loss | inhibition, % (concentration not given with the values) | 300,000 tested, 0.17% active | AID 1554 | BJeLR (HRASV12) viability, CellTiter-Glo ATP luminescence, 48 h; in the data active = inhibition above about 50%
PfHsp40 yeast: rescue of PfHsp40-mediated yeast toxicity; S. cerevisiae expressing PfHsp40, growth rescue, ATP luminescence; growth rescue, % at 12.5 µM; 340,000 tested, 0.68% active; AID 504582; in the data active = growth rescue above about 28%, passing the limit was not always enough;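 also: yeast W303a lacking pdr1 and pdr3 grown in galactose medium; growth measured after three days at 30 °C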
Sa RN4220 lethal: S. aureus RN4220 growth inhibition; OD600, 16 h; inhibition, % (no concentration beside the values); 330,000 tested, 0.33% active; in the data active = inhibition above about 85%;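 also: plate controls were untreated cells for no effect and reference antibiotic for full effect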
CCHF vOTU inh-1: CCHFV vOTU protease inhibition; Pep-AMC fluorescence; inhibition, % at 11.5 µM; 370,000 tested, 0.55% active; AID 651958; also: 0% = vehicle wells with enzyme and 100% = no enzyme wells
Sa ugtP lethal: growth inhibition of S. aureus ugtP deletion strain | S. aureus RN4220 ugtP deletion, OD600 growth, 16 h | growth inhibition, % (concentration not given with the values) | 330,000 tested, 0.54% active | AID 1259309; in the data active = growth inhibition above about 68%;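 also: plate controls were untreated wells for no effect and antibiotic for full effect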
CCHF vOTU inh-2: confirmation of CCHF virus vOTU protease inhibitors; shares compounds with CCHF vOTU inh-1; Recombinant CCHFV vOTU, Pep-AMC fluorescence; inhibition, % at 11.5 µM; 1,900 tested, 17% active; AID 686976
* marks the source's active call; other numbers are inactive results; . = no result shown. Rule as the data show it, unless noted: active = inhibition above about 30%; inactive = the rest.

SMILES	BJeLR viability	PfHsp40 yeast	Sa RN4220 lethal	CCHF vOTU inh-1	Sa ugtP lethal	CCHF vOTU inh-2
O=C(/C=C/c1ccccc1)Nc1cc(NC(=O)/C=C/c2ccccc2)cc(C(=O)O)c1	3.2	2.4	-0.4	35.6*	-5.5	8.4
O=C(NCc1nc2ccccc2[nH]1)C1=CC(c2coc3ccccc3c2=O)CC(OCCCCO)O1 (stereo not drawn)	.	.	3.9	.	6.0	.
CC(=O)c1sc2nc(-c3cccs3)ccc2c1N	-6.8	1.3	-1.1	-5.4	-16.5	.
CCC(=O)N(C1=C(NC)C(=O)c2ccccc2C1=O)C(C)C	20.8	0.5	13.1	46.5*	-5.8	23.2
NC1=C(Br)C(=O)c2ccccc2C1=O	5.1	7.5	76.5	90.6*	94.7*	98.6*
CCc1ccccc1NC(=O)CNC(=O)c1cc(C2CC2)nn1-c1ccccc1	.	1.3	-1.0	39.4*	-2.6	-1.8
CCN=C1NC(c2ccc(F)cc2)C(C(=O)OC)=C(C)N1Cc1cccc(C(F)(F)F)c1 (stereo not drawn)	.	.	.	36.1*	.	-12.4
O=C1C2C(c3ccc(F)cc3)N3C(=O)N(c4cccc(Cl)c4)C(=O)[C@@]3(Cc3ccc(Cl)cc3)C2C(=O)N1C1CCCCC1 (stereo partly drawn)	.	.	-0.7	.	2.0	.
COc1cccc(C=NNC(=O)c2cc(-c3cccn3C)n[nH]2)c1O	.	.	5.3	.	-6.7	.
CC(O)C1O[C@]2(C)CCCC1O2 (stereo partly drawn)	.	.	2.4	.	-7.4	.
COc1cccc(CNC(=O)CSCc2cnn(-c3ccccc3)c2-n2cccc2)c1	-8.9	5.5	-0.2	36.4*	4.7	7.0
O=S(=O)(Nc1ccc(O)c2ncccc12)c1ccccc1F	.	.	.	62.0*	.	19.1
C=Cc1cnc([N+](=O)[O-])n1C	.	.	.	30.4*	.	-18.0
CCOC(=O)c1c(C)[nH]c(C(=O)COC(=O)COc2ccccc2C=O)c1C	-1.8	1.7	11.9	11.7	6.2	.
CC(=O)NC(c1cccc(F)c1)c1nc(-c2cc(F)cc(Cl)c2)cs1 (stereo not drawn)	.	.	.	36.3*	.	-0.9
CC(=O)c1ccc(N2CCN(C(=O)c3ccc4c(=O)[nH]c5c(C(=O)NC6CCCC6)sc(=S)n5c4c3)CC2)cc1	.	.	.	-6.1	.	.
Cc1ccc(CONC(=O)N=CN(C)C)cc1	.	.	5.4	.	-2.2	.
CCc1ccc2c(CN3CCN(S(=O)(=O)c4cccs4)CC3)cc(=O)oc2c1	6.3	4.4	3.9	34.9*	3.2	-6.4
C(=NN(Cc1ccccc1)c1ccccc1)c1cccnc1	.	.	-1.2	.	-0.4	.
CCCCCCCCN1C(=O)[C@H](CC(=O)N2CCN(C(=O)c3ccco3)CC2)C[C@@]2(C(=O)OC)CC(C)(C)CC=C12	.	.	.	31.5*	.	11.5
CCOC(=O)[C@]12CCCC=C1N(CCc1ccc(OC)c(OC)c1)C(=O)[C@H](CC(=O)N1CCCC1)C2	.	.	.	32.6*	.	-23.2
CC(=NNC(=O)c1ccccn1)C12CC3CC(CC(C3)C1)C2	.	.	5.0	.	-0.3	.
CC(=O)Nc1ccc(S(=O)(=O)NN=Cc2cccnc2)cc1	.	.	1.8	.	2.5	.
O=C(c1ccccc1)N1N=C(c2ccccc2)CC1(O)C(F)(F)F (stereo not drawn)	0.7	1.4	13.3	8.0	-5.7	.
CC1Cc2nc(SCC(N)=O)n(C)c(=O)c2S1 (stereo not drawn)	2.0	-1.1	-0.3	32.1*	10.4	-9.4
SMILES	BJeLR viability	PfHsp40 yeast	Sa RN4220 lethal	CCHF vOTU inh-1	Sa ugtP lethal	CCHF vOTU inh-2
O=C1Nc2ccccc2Nc2ccc([N+](=O)[O-])cc21	2.5	-1.8	-3.5	37.5*	10.0	27.3
N#Cc1c(-c2ccccc2)nc(SCC(=O)Nc2ccccc2)[nH]c1=O	.	-0.3	-0.3	14.3	-0.4	.
CCOC(=O)c1sc(NC(=O)c2cccnc2)c(C#N)c1C	10.0	-0.7	73.8	-14.5	84.7*	.
CCCCCCn1c(=O)n2n(c1=O)C[C@]1(OC(=O)NC3CCCC3)CN(S(=O)(=O)c3ccc(C)cc3)C[C@]1(O)C2	.	.	.	29.2	.	.
CCCCCCCCN1C(=O)[C@H](CC(=O)NCCCOC)C[C@@]2(C(=O)OC)CC(C)(C)CC=C12	.	.	.	32.7*	.	20.0
O=[N+]([O-])c1c(Nc2cccc(O)c2)cc(Cl)c2nonc12	79.4*	0.3	.	6.5	.	.
Nc1nc(Nc2ccccc2)n[nH]1	-6.0	1.6	3.0	31.9*	1.7	-22.1
Cc1ccccc1N1CCN(S(=O)(=O)C[C@]23CCC(CC2NC(=O)C(N)CCS(C)(=O)=O)C3(C)C)CC1 (stereo partly drawn)	.	.	1.3	.	1.6	.
COC(=O)c1c(C)[nH]c(C(=O)C(C)OC(=O)C2CC(=O)N(CCc3ccccc3)C2)c1C (stereo not drawn)	.	0.3	1.0	32.7*	-1.8	-6.2
CC1CN(C(C)CO)C(=O)c2cccc(NS(=O)(=O)c3cn(C)cn3)c2OC1CN(C)C(=O)NC1CCCCC1 (stereo not drawn)	.	.	3.0	.	-2.1	.
CCn1cc(C(=O)O)c(=O)c2cnc(N3CCN(C(=S)NC(=O)c4ccc(Cl)cc4Cl)CC3)nc21	7.7	0.7	40.4	21.2	24.9	.
CCOC(=O)Nc1sc(NS(=O)(=O)c2ccccc2)nc1C	-3.1	1.0	0.9	-6.5	8.5	.
CC(=NNC(=S)NC(C)C)c1ccco1	.	.	8.5	.	3.9	.
CN(C)C=Nc1nc2nccc(-c3cccnc3)n2n1	.	.	5.1	.	3.8	.
COC(=O)[C@@]12C[C@@H](CC(=O)NCCC(C)C)C(=O)N(CCc3ccc(OC)c(OC)c3)C1=CCC(C)(C)C2	.	.	.	29.8*	.	1.9
COCCN1CC(=O)N(c2cccc(C)c2C)C(c2ccc(Cl)cc2)C1=O (stereo not drawn)	-1.9	-0.1	-0.1	-2.5	-3.4	.
N#Cc1c(NC(=O)c2ccc(Br)o2)n(-c2ccccc2)c2nc3ccccc3nc12	27.2	2.4	23.0	29.6*	23.2	-39.0
O=C(NN=Cc1sc(N2CCOCC2)nc1-c1ccccc1)c1cccc(S(=O)(=O)N2CCCC2)c1	.	.	2.0	.	4.3	.
Cc1ccccc1Nc1c([N+](=O)[O-])cncc1[N+](=O)[O-]	-16.0	4.9	12.0	30.1*	-6.7	-6.8
CCOC(=O)Cc1cc(=O)[nH]c(N=C(NC(=O)c2ccccc2)Nc2ccccc2C(F)(F)F)n1	.	.	3.4	.	5.9	.
COc1ccc(CNC(=S)NN=Cc2ccc(O)c(OC)c2)cc1	.	.	14.4	.	6.6	.
CC(C)CC(NC(=O)c1[nH]cnc1C(=O)NC(Cc1ccccc1)C(=O)OCc1ccccc1)C(=O)OCc1ccccc1 (stereo not drawn)	.	.	5.3	.	2.0	.
CCOc1ccc2nc(SCc3ccccc3C#N)sc2c1	6.1	-0.7	2.8	-5.3	53.1	.
S=C(NCc1ccco1)NC1CCCc2ccccc21 (stereo not drawn)	4.6	-0.3	-0.8	-4.7	11.1	.
COc1cc(/C=N/NC(=O)[C@H](Cc2c[nH]c3ccccc23)NC(=O)OCC(C)C)cc([N+](=O)[O-])c1O	-2.1	0.3	.	36.2*	.	-0.1
FC(F)(F)c1cnc(NNC(=S)Nc2ccc(Cl)cc2)c(Cl)c1	20.3	0.6	92.4*	8.3	70.0	.
COC(=O)C1=C(C(=O)OC)C2Nc3ccccc3[C@@]23CC(C(=O)OC)N(C(=O)CC(C)C)C3=N1 (stereo partly drawn)	.	.	-0.3	.	-10.5	.

Source: PubChem BioAssay
